Screens: PubChem, National Center for Advancing Translational Sciences (NCATS)
G9a inh: blocks human histone lysine methyltransferase G9a. G9a H3K9 monomethylation, AlphaScreen, 2 h. Potency, µM (top dose mostly 102 µM), actives largely listed as inhibitors. hit rate 8.8% among 350,000. AID 504332; further: nearly all actives have a fitted effect of over 75% in size
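Step 1: enzyme (final 20 nM) with compound, 15 min RT. Step 2: substrate peptide 500 nM and SAM 20 uM, 2 h RT. Step 3: anti-H3K9me1 antibody and AlphaScreen beads, 10 min, then plate read.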
HP1b binding inh: HP1-beta chromodomain-methylated histone interaction inhibition; P83916; AlphaScreen HP1-beta / biotin-H3K9me3 peptide binding; Potency, µM (series often up to 114 µM), hits mostly inhibitors; hit rate 0.56% among 390,000; further: nearly all actives have a fitted effect of over 70% in size
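AlphaScreen: HP1-beta (50 nM) preformed 30 min with biotin-H3(1-18)K9me3 peptide (50 nM) in PBS pH 7.4, 0.01% Tween-20. Compound added for 30 min at RT, then streptavidin donor/nickel chelate acceptor beads (10 ug/mL) for 30 min.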
BAZ2B inh: BAZ2B (human) inhibition | AID 504333 | Q9UIF8 | Potency, µM (highest dose often 114 µM), usual class: inhibitors | hit rate 4.4% among 360,000 | AlphaScreen BAZ2B-H3K14Ac peptide displacement; further: nearly all actives have a fitted effect of over 60% in size
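In this displacement format the biotinylated H3(5-23) peptide acetylated at Lys14 serves as ligand at 50 nM, with BAZ2B at 50 nM in PBS pH 7.4 containing 0.01% Tween-20. Donor and acceptor beads are 10 ug/mL final.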
CtBP-E1A inh: inhibitors of CtBP/E1A interaction. AlphaScreen GST-E1A/His-CtBP binding, 1536-well; hits give low values. activity change, % (concentration not given with the values). hit rate 0.49% among 340,000; in the data active means activity change below about -65%; inconclusive means mostly about -30% to -63%
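GST-E1A and His-tagged CtBP (125 nM each as 5X stock) were preincubated with pin-transferred compound for 2 h at 37 °C in the dark, then glutathione donor and nickel acceptor beads were added for 1 h before AlphaScreen reading.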
Six1-Eya2 blk: blocks human Six1 binding to Eya2; AlphaScreen GST-Six1/His-Eya2 binding, biochemical; hits give low values; activity change, % (no concentration beside the values); hit rate 0.56% among 360,000; AID 651725; in the data active means activity change below about -65%; inconclusive means mostly about -30% to -63%
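Compounds are tested against tagged Six1 and Eya2 proteins bridged by glutathione donor and nickel acceptor beads; after a one-hour incubation at 37 °C without light, AlphaScreen emission is recorded.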
JMJD2A Tudor inh: JMJD2A Tudor domain (human) inhibition; hit rate 4.4% among 390,000; O75164; AlphaScreen JMJD2A-Tudor / H3K4me3 peptide binding; Potency, µM (doses to about 114 µM), actives largely listed as inhibitors; further: nearly all actives have a fitted effect of over 50% in size
Target sequence (O75164 whole entry, looked up, the tested form may be a part): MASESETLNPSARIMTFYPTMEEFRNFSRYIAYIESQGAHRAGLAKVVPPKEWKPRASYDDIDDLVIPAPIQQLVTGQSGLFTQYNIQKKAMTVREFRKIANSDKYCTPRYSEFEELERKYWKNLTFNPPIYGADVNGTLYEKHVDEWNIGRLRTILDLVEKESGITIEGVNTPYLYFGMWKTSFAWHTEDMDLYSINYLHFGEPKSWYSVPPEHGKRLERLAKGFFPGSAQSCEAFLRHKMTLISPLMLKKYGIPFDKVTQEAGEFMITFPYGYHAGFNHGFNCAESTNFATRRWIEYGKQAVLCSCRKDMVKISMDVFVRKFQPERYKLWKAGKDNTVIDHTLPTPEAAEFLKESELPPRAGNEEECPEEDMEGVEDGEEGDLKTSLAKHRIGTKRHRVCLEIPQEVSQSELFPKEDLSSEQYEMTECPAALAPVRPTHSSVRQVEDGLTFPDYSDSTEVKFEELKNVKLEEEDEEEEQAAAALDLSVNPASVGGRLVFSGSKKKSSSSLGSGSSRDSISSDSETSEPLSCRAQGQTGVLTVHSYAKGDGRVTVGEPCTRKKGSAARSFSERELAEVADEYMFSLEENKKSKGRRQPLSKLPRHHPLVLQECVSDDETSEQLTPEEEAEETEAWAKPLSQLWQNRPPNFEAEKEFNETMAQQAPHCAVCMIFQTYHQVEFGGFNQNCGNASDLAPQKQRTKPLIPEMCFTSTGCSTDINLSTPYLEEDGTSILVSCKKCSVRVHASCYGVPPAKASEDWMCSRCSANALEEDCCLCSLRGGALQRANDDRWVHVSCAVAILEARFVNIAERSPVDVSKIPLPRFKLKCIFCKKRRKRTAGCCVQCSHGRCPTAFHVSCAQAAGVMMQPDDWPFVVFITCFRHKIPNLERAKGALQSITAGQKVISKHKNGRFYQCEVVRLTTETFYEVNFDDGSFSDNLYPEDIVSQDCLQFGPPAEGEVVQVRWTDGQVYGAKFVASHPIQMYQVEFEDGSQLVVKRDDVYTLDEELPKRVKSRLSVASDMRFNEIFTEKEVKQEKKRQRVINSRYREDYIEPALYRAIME
Hits are given with their value; - = inactive; ? = inconclusive; . = no result shown; [ ] = dose if it differs, or a comment. Most compounds without a hit are left out; they make up all but 10% or so of the library. Unless noted, the call rests on the fitted dose curve; in most records, active means well fitted inhibition curve with a large enough effect; inconclusive means small, poorly fitted or top-dose-only effect; inactive means no such curve, though single readings can be large or run the other way.

SMILES	G9a inh	HP1b binding inh	BAZ2B inh	CtBP-E1A inh	Six1-Eya2 blk	JMJD2A Tudor inh
COc1ccc(OC)c(/C=N/NC(=O)CCN2CCN(C(c3ccccc3)c3ccccc3)CC2)c1	10µM	-	?	-	-	?
COc1cc(NC(=O)Cc2cccs2)cc(OC)c1	-	?	-	-	-	-[11.4 µM]
COC(=O)CCc1sc(NC2CCCCC2)nc1-c1ccc(OC)cc1	13µM	?	?	-	-	?
CCn1cnc2c(=O)oc3ccc(S(=O)(=O)Nc4ccc(OC)cc4)cc3c21	-	-	-	.	.	-
COc1ccc(C(=O)C2CCCN(Cc3cccn3-c3cccnc3)C2)cc1OC (stereo unspecified)	-	-	-	-	-	-
COc1cc(-c2nnc(SCC3(c4ccc(Br)cc4)OCCO3)o2)cc(OC)c1OC	-[12.7 µM]	-	-	-	-	-
O=C(c1ccc(N2CCCCC2)c([N+](=O)[O-])c1)N(Cc1ccccc1)c1ccccn1	?	?	32µM	?	?	45µM
CC1(C)CCC[C@]2(C)C(CS(=O)c3ccccc3)=C(C=O)CC[C@@H]12 (stereo partly specified)	.	-	.	-	-	-
CCc1ccc(NC(=O)Cn2c(=O)n(CCCCC(=O)NCCc3ccccc3)c(=O)c3ccccc32)cc1	-	-	-	.	.	-
O=C(NNC(=O)c1cccc(Cl)c1)NNC(=O)c1cccc(Cl)c1	.	-	.	-	-	-
NS(=O)(=O)c1ccc(NC(=S)NNC(=O)c2ccc(Br)o2)cc1	8.9µM	-	-	-	-	-
O=C(NCc1cccs1)c1cccnc1SCCS(=O)(=O)c1ccc(C(F)(F)F)cn1	16µM	-	-	-	-	-
COc1ccc(CN2C(=O)/C(=C/c3ccncc3)SC2=S)cc1	28µM	?	8.9µM	-	-	50µM
Cc1c(C(=O)N(C)C)sc2c1c(=O)n(-c1ccc(Cl)c(Cl)c1)c(=O)n2CC(=O)Nc1ccc(Br)cc1F	-	-	-	.	.	-
Oc1ccc(/C=N/N2CCCCC2)c(O)c1O	1.58µM	-	?	-	-	8.91µM
CCOc1ccc(CN2CCc3nc(N4CCN(c5ncccn5)CC4)ncc3C2)cc1OC	-[12.7 µM]	-	-	.	.	?
O=C(c1ccco1)N(c1ccccn1)c1ccccn1	-[2.33 µM]	-	-	-	-	-
CCN(CCNC(=O)c1cccc(N2CCCC2=O)c1)c1ccccc1	50µM	-	-	-	-	-
COc1cc(NS(=O)(=O)c2ccc(N/C=C(\C#N)c3nc4cc(Cl)ccc4o3)cc2)nc(OC)n1	-	-	-	-	-	?
CC(C)(C)C1CC=C2C(C#N)=C(N)C(C#N)(C#N)C(c3cccs3)C2C1 (stereo unspecified)	50µM	.	?	.	.	.
CC1CCN(S(=O)(=O)c2ccc3c(c2)c(=O)c(C(=O)NCc2ccco2)cn3C)CC1	79.4µM	-	-	-	-	-
COc1cnc(-c2ccccn2)nc1Oc1cccc(Cl)c1	-[12.7 µM]	-	45µM	?	?	-
CCOC(=O)C1(C)CCCCCN1C(=O)c1ccc(C(F)(F)F)nc1C (stereo unspecified)	.	.	.	-	-	.
Cc1cc2nc(-c3ccc(F)cc3)c(Cc3cccc(Cl)c3)n2c(C)c1Br	.	.	.	-	-	.
COc1ccccc1NS(=O)(=O)c1ccc(OC)c([N+](=O)[O-])c1	-	-	-	-	-	-
SMILES	G9a inh	HP1b binding inh	BAZ2B inh	CtBP-E1A inh	Six1-Eya2 blk	JMJD2A Tudor inh
N#C/C(=C\c1ccc([N+](=O)[O-])o1)C(=O)Nc1ccc(F)cc1	.	-	45µM	-	-	?
N#CC1=C(N)Oc2c(oc(CO)cc2=O)C1c1ccsc1 (stereo unspecified)	32µM	-	50µM	-	-	-
O=C(N/N=C/c1cc(Br)ccc1OC(=O)c1ccc(Br)cc1)c1ccncc1	-	?	50µM	-91	-79	89µM
Cc1ccc(C(=O)CC2(O)C(=O)N(Cc3ccccc3)c3ccc(Br)cc32)cc1 (stereo unspecified)	-	-	-	.	.	-
Cn1cnnc1SCC(=O)N1N=C(c2ccc(Cl)cc2)CC1c1ccco1 (stereo unspecified)	?	-	?	-	-	-
CSc1ncccc1C(=O)OCC(=O)c1cccc(Br)c1	-	-	-	-	-	-
N#CC1=C(N)C(C#N)(C#N)C(c2cccnc2)C2CC(c3ccccc3)CC=C12 (stereo unspecified)	.	-	-	-	-	-
